# Article PMC5540273 (PLoS ONE, 2017)
# Read-outs that look alike come from different tables or passages of the source.
# How the values were obtained:
# FGFR1 = conditions: concentration: 1 μM, replicates: in singlicate; n = 1
# FGFR2 = conditions: concentration: 1 μM, replicates: in singlicate; n = 1
# FGFR3 = conditions: concentration: 1 μM, replicates: in singlicate; n = 1
# FGFR4 = conditions: concentration: 1 μM, replicates: in singlicate; n = 1
# FGR = conditions: concentration: 1 μM, replicates: in singlicate; n = 1
# FLT1 = conditions: concentration: 1 μM, replicates: in singlicate; n = 1
# FLT3-autoinhibited = conditions: concentration: 1 μM, replicates: in singlicate; n = 1
# FLT3 = conditions: concentration: 1 μM, replicates: in singlicate; n = 1
# FLT4 = conditions: concentration: 1 μM, replicates: in singlicate; n = 1
# FRK = conditions: concentration: 1 μM, replicates: in singlicate; n = 1
# FYN = conditions: concentration: 1 μM, replicates: in singlicate; n = 1
# GAK = conditions: concentration: 1 μM, replicates: in singlicate; n = 1
# GCN2(Kin.Dom.2,S808G) = tested on: T1, GCN2(Kin.Dom.2,S808G); conditions: concentration: 1 μM, replicates: in singlicate; n = 1
# T1 construct: gene EIF2AK4
# GRK1 = conditions: concentration: 1 μM, replicates: in singlicate; n = 1
# GRK2 = tested on: T2, GRK2; conditions: concentration: 1 μM, replicates: in singlicate; n = 1
# T2 construct: gene ADRBK1
# GRK3 = tested on: T3, GRK3; conditions: concentration: 1 μM, replicates: in singlicate; n = 1
# T3 construct: gene ADRBK2
# GRK4 = conditions: concentration: 1 μM, replicates: in singlicate; n = 1
# GRK7 = conditions: concentration: 1 μM, replicates: in singlicate; n = 1
# GSK3A = conditions: concentration: 1 μM, replicates: in singlicate; n = 1
# GSK3B = conditions: n = 1
# [1] = concentration: 1 μM, replicates: in singlicate
# 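Note: KINOMEscan kinase panel screen.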
smiles,measurement,setting,value
COc1cc(Nc2nccc(-c3c(-c4cccc(NC(=O)c5c(F)cccc5F)c4)nn4ccccc34)n2)cc(OC)c1OC [GSK323521],%Inh,FGFR1,17%
same,%Inh,FGFR2,0%
same,%Inh,FGFR3,12%
same,%Inh,FGFR4,0%
same,%Inh,FGR,27%
same,%Inh,FLT1,41%
same,%Inh,FLT3-autoinhibited,0%
same,%Inh,FLT3,98.4%
same,%Inh,FLT4,20%
same,%Inh,FRK,11%
same,%Inh,FYN,23%
same,%Inh,GAK,28%
same,%Inh,"GCN2(Kin.Dom.2,S808G)",29%
same,%Inh,GRK1,13%
same,%Inh,GRK2,0%
same,%Inh,GRK3,0%
same,%Inh,GRK4,16%
same,%Inh,GRK7,0%
same,%Inh,GSK3A,0%
same,%Inh,GSK3B; [1],23%
COc1cc(Nc2ncc3c(C)nc(-c4cc5ccccc5[nH]4)n3n2)cc(OC)c1OC [GW869516],%Inh,FGFR1,35%
same,%Inh,FGFR2,21%
same,%Inh,FGFR3,30%
same,%Inh,FGFR4,15%
same,%Inh,FGR,40%
same,%Inh,FLT1,23%
same,%Inh,FLT3-autoinhibited,75%
same,%Inh,FLT3,96.3%
same,%Inh,FLT4,1%
same,%Inh,FRK,39%
same,%Inh,FYN,30%
same,%Inh,GAK,34%
same,%Inh,"GCN2(Kin.Dom.2,S808G)",88%
same,%Inh,GRK1,0%
same,%Inh,GRK2,0%
same,%Inh,GRK3,0%
same,%Inh,GRK4,19%
same,%Inh,GRK7,0%
same,%Inh,GSK3A,0%
same,%Inh,GSK3B; [1],0%
O=C(Nc1n[nH]c2cc(-c3ccoc3)ccc12)C1CC1 [SB-738481],%Inh,FGFR1,0%
same,%Inh,FGFR2,0%
same,%Inh,FGFR3,7%
same,%Inh,FGFR4,0%
same,%Inh,FGR,22%
same,%Inh,FLT1,27%
same,%Inh,FLT3-autoinhibited,17%
same,%Inh,FLT3,91.8%
same,%Inh,FLT4,0%
same,%Inh,FRK,0%
same,%Inh,FYN,0%
same,%Inh,GAK,2%
same,%Inh,"GCN2(Kin.Dom.2,S808G)",0%
same,%Inh,GRK1,18%
same,%Inh,GRK2,0%
same,%Inh,GRK3,0%
same,%Inh,GRK4,44%
same,%Inh,GRK7,9%
same,%Inh,GSK3A,92.7%
same,%Inh,GSK3B; 1 µM,54%
CC(=O)Nc1nc2cnc(Nc3cc(NC(=O)c4cccc(C5(C#N)CC5)c4Cl)ccc3C)nc2s1,%Inh,FGFR1,2%
same,%Inh,FGFR2,15%
same,%Inh,FGFR3,0%
same,%Inh,FGFR4,0%
same,%Inh,FGR,52%
same,%Inh,FLT1,44%
same,%Inh,FLT3-autoinhibited,0%
same,%Inh,FLT3,0%
same,%Inh,FLT4,60%
same,%Inh,FRK,93.2%
same,%Inh,FYN,50%
same,%Inh,GAK,0%
same,%Inh,"GCN2(Kin.Dom.2,S808G)",19%
same,%Inh,GRK1,6%
same,%Inh,GRK2,0%
same,%Inh,GRK3,14%
same,%Inh,GRK4,14%
same,%Inh,GRK7,15%
same,%Inh,GSK3A,0%
same,%Inh,GSK3B; [1],0%
FC(F)(F)c1ccc(/C=C/c2cncnc2Nc2ccc3[nH]c(Cc4ccccc4)nc3c2)cc1 [GW709199],%Inh,FGFR1,20%
same,%Inh,FGFR2,0%
same,%Inh,FGFR3,0%
same,%Inh,FGFR4,4%
same,%Inh,FGR,34%
same,%Inh,FLT1,12%
same,%Inh,FLT3-autoinhibited,0%
same,%Inh,FLT3,19%
same,%Inh,FLT4,0%
same,%Inh,FRK,10%
same,%Inh,FYN,10%
same,%Inh,GAK,0%
same,%Inh,"GCN2(Kin.Dom.2,S808G)",0%
same,%Inh,GRK1,11%
same,%Inh,GRK2,0%
same,%Inh,GRK3,0%
same,%Inh,GRK4,18%
same,%Inh,GRK7,0%
same,%Inh,GSK3A,39%
same,%Inh,GSK3B; [1],0%
CC(=O)N1CCN(c2ccc(Nc3nccc(-c4sc(C(C)C)nc4-c4cccc(NS(=O)(=O)c5cccc(Cl)c5)c4)n3)cn2)CC1 [GSK1660437],%Inh,FGFR1,20%
same,%Inh,FGFR2,0%
same,%Inh,FGFR3,7%
same,%Inh,FGFR4,0%
same,%Inh,FGR,78%
same,%Inh,FLT1,81%
same,%Inh,FLT3-autoinhibited,9%
same,%Inh,FLT3,33%
same,%Inh,FLT4,82%
same,%Inh,FRK,70%
same,%Inh,FYN,73%
same,%Inh,GAK,90.9%
same,%Inh,"GCN2(Kin.Dom.2,S808G)",100%
same,%Inh,GRK1,0%
same,%Inh,GRK2,12%
same,%Inh,GRK3,0%
same,%Inh,GRK4,30%
same,%Inh,GRK7,0%
same,%Inh,GSK3A,12%
same,%Inh,GSK3B; [1],10%
CN(c1ccc(NC(=O)Nc2cc(C(F)(F)F)ccc2F)cc1)c1ccnc(Nc2ccc(S(N)(=O)=O)cc2)n1 [GW809893],%Inh,FGFR1,76%
same,%Inh,FGFR2,70%
same,%Inh,FGFR3,22%
same,%Inh,FGFR4,14%
same,%Inh,FGR,94.7%
same,%Inh,FLT1,98.3%
same,%Inh,FLT3-autoinhibited,82%
same,%Inh,FLT3,98.6%
same,%Inh,FLT4,99.8%
same,%Inh,FRK,99%
same,%Inh,FYN,83%
same,%Inh,GAK,0%
same,%Inh,"GCN2(Kin.Dom.2,S808G)",0%
same,%Inh,GRK1,17%
same,%Inh,GRK2,13%
same,%Inh,GRK3,0%
same,%Inh,GRK4,25%
same,%Inh,GRK7,6%
same,%Inh,GSK3A,68%
same,%Inh,GSK3B; [1],12%
Nc1ncnc2c1nc(-c1ccccc1)n2-c1ccccc1 [SKF-97293],%Inh,FGFR1,12%
same,%Inh,FGFR2,20%
same,%Inh,FGFR3,0%
same,%Inh,FGFR4,0%
same,%Inh,FGR,31%
same,%Inh,FLT1,9%
same,%Inh,FLT3-autoinhibited,14%
same,%Inh,FLT3,20%
same,%Inh,FLT4,0%
same,%Inh,FRK,0%
same,%Inh,FYN,0%
same,%Inh,GAK,1%
same,%Inh,"GCN2(Kin.Dom.2,S808G)",0%
same,%Inh,GRK1,36%
same,%Inh,GRK2,0%
same,%Inh,GRK3,13%
same,%Inh,GRK4,13%
same,%Inh,GRK7,43%
same,%Inh,GSK3A,0%
same,%Inh,GSK3B; [1],40%
COc1cc(Nc2nccc(-c3c(-c4cccc(NC(=O)c5c(F)cccc5F)c4)nn4ncccc34)n2)cc(OC)c1OC [GSK327238],%Inh,FGFR1,66%
same,%Inh,FGFR2,61%
same,%Inh,FGFR3,31%
same,%Inh,FGFR4,9%
same,%Inh,FGR,99.1%
same,%Inh,FLT1,99.2%
same,%Inh,FLT3-autoinhibited,0%
same,%Inh,FLT3,96.1%
same,%Inh,FLT4,99.8%
same,%Inh,FRK,96.9%
same,%Inh,FYN,97.5%
same,%Inh,GAK,31%
same,%Inh,"GCN2(Kin.Dom.2,S808G)",69%
same,%Inh,GRK1,0%
same,%Inh,GRK2,0%
same,%Inh,GRK3,0%
same,%Inh,GRK4,0%
same,%Inh,GRK7,0%
same,%Inh,GSK3A,11%
same,%Inh,GSK3B; [1],7%
